From PubChem BioAssay
The list is not random: actives were taken first. Their share in the collection is about 5.1%.
KCC2 mod – KCC2 cotransporter modulators, thallium flux, primary screen, cell-based, HEK293 KCC2, FluoZin-2 fluorescence, MLSMR; Solute carrier family 12 member 5 (Homo sapiens), Q9H2X9; KCC2 cells, thallium flux FluoZin-2 fluorescence; B-score of Tl+ flux slope (higher = more flux/activation; lower = inhibition) at 10 µM; actives 2.2% (n = 190,000);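 active means thallium flux slope and its plate-corrected score both differing from the plate sample mean at a set confidence after two filtering rounds, in either direction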;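 further: slope of fluorescence scaled to starting intensity during 10 to 20 s after thallium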
S1P4 agonist – S1P4 receptor agonists, primary screen, cell-based | activation, % at 4.98 µM | Sphingosine 1-phosphate receptor 4 (Homo sapiens), O95977 | S1P4-expressing cell line, agonist reporter assay | actives 0.35% (n = 220,000); in the data active means activation above about 11%;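 further: 0% = DMSO vehicle and 100% = reference agonist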
RAM network inh – inhibitors of the yeast RAM network, primary screen, dse1pr::URA3 reporter, 5-FOA selection. S. cerevisiae dse1pr::URA3 reporter, 5-FOA growth OD615, 2 d; analog-sensitive cbk1-as2 kinase mutant strain. inhibition, % at 50 µM. actives 1.8% (n = 190,000);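 active means inhibition above a set limit, 3 SD over mean compound inhibition, cut at about 8.4% in these data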;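 further: 0% = DMSO-only wells with no growth and 100% = 10 µM 1-NA-PP1 full growth; inhibition rescues growth on 5-FOA so higher OD means more RAM inhibition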
S1P4 antag – S1P4 receptor antagonists, primary screen, cell-based; Sphingosine 1-phosphate receptor 4 (Homo sapiens), O95977; S1P4-expressing cells, antagonist mode, reporter read-out; inhibition, % at 4.98 µM; actives 0.26% (n = 220,000); AID 1510, 2009; in the data active means inhibition above about 29%;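 further: 0% = wells stimulated with agonist and 100% = vehicle wells without agonist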
ROMK mod – ROMK potassium channel modulators, primary screen, cell-based, thallium flux, MLSMR library. ATP-sensitive inward rectifier potassium channel 1 (Homo sapiens), P48048. B-score at 10 µM. Tet-inducible ROMK, thallium flux fluorescence; actives lie on both sides. actives 2% (n = 130,000);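 active means signal ratio slope over the read window, or its plate-corrected B-score, at least 3 SD from the plate mean, either direction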;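 further: B-score of the F/F0 ratio slope over 7 to 12 s after thallium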
S1P3 antagonist – S1P3 receptor antagonists, primary screen, cell-based; Sphingosine 1-phosphate receptor 3 (Homo sapiens), Q99500; CHO S1P3 NFAT-BLA reporter, FRET fluorescence, antagonist mode; inhibition, % at 4.98 µM; actives 0.27% (n = 170,000); AID 485, 2006;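 active means inhibition above the plate cutoff, the mean inhibition of test wells on that plate plus 3 SD, cut at about 28% in these data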;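 further: cells challenged with S1P at its EC80 of 0.8 µM; blue over green emission ratio from cleaved BLA substrate after 4 h stimulation; 0% = S1P-stimulated wells and 100% = unstimulated DMSO-only wells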
RAM efflux-def – 5-FOA growth of efflux-deficient control yeast, dose response, counter-screen for RAM network inhibitor project, S. cerevisiae, OD615. shares compounds with RAM network inh. S. cerevisiae efflux-deficient reporter strain, 5-FOA growth OD615, 2 days. max inhibition, %. 1,200 tested, under 10 active. AID 1305, 2008; call rule not given here;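 further: plate controls were vehicle for no effect and reference inhibitor for full effect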
KCC2 secondary – KCC2 modulators in sodium-free buffer, confirmation, cell-based, HEK293 KCC2, thallium flux, secondary assay; shares compounds with KCC2 mod; FluoZin2 fluorescence; stronger effect = higher value; normalised thallium flux (F/F0 slope) at 10 µM; actives 15% (n = 3,700); AID 1713, 2009;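 active means thallium flux slope above the same plate's solvent-only control mean plus 3 SD; inconclusive means the two replicate wells disagree; inactive means no significant difference from solvent-only control wells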
KCC2 bumet counter – thallium flux persisting under bumetanide in KCC2 cells, confirmation, counter-screen for KCC2 modulator project, cell-based, HEK293 KCC2, FluoZin2, secondary assay 3; actives 49% (n = 3,700); AID 1714, 2009; normalized thallium flux at 10 µM; shares compounds with KCC2 mod; HEK293-KCC2 + bumetanide/ouabain; stronger effect = higher value;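 active means thallium entry rate above the same plate's blocked-transporter control wells by more than 3 SD; inconclusive means the two repeat wells disagree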;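 further: raw slope of fluorescence over initial fluorescence between 10 and 20 s after thallium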
KCC2 secondary2 – KCC2 modulators without ouabain present, confirmation, cell-based, HEK293 KCC2, thallium flux, FluoZin2, secondary assay 2. shares compounds with KCC2 mod. thallium flux FluoZin2 fluorescence; actives lie on both sides; F/F0 rise rate, 10–20 s post-thallium. normalized thallium flux at 10 µM. actives 23% (n = 3,700). AID 1715, 2009;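 active means thallium flux slope more than 3 SD above or below the plate's solvent-only control mean, mostly below; inconclusive means the two repeat wells disagreed; inactive means no significant shift from solvent-only controls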;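 further: raw slope with 0.1% DMSO as baseline and bumetanide as block control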
HEK counter1 – thallium flux modulation in parental HEK cells, confirmation, counter-screen for KCC2 modulator project, cell-based, counterscreen 1. shares compounds with KCC2 mod. HEK293 parental cells, thallium flux FluoZin2, ouabain; baseline-ratio fluorescence slope, 10–20 s after thallium. thallium flux rate (normalised fluorescence) at 10 µM. actives 46% (n = 3,700);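 active means thallium flux rate significantly above the same plate's solvent-only control wells, beyond their mean plus 3 SD; inconclusive means the two replicate wells gave conflicting results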
KCC2 retest ouab – KCC2 inhibitors and activators, ouabain retest, confirmation, HEK-KCC2 cells. raw Tl+ flux slope (below DMSO = inhibition, above = activation) at 10 µM. actives 48% (n = 3,700). shares compounds with KCC2 mod. HEK293-KCC2, thallium flux FluoZin2 fluorescence; bidirectional: low = inhibitor, high = activator. AID 1717, 2009;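 active means thallium flux slope beyond 3 SD from same-plate DMSO control mean in most replicates, usually higher, sometimes lower; inconclusive means repeat tests gave conflicting results; inactive means no significant difference from controls in most replicates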;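 further: slope of initial-normalized fluorescence between seconds 10 and 20 after thallium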
HEK293 Tl flux2 – native HEK Tl+ uptake effects, second counter-screen – HEK cells, counterscreen 2, counter-screen for KCC2 modulator project, confirmation. actives 33% (n = 3,700). shares compounds with KCC2 mod. thallium flux slope at 10 µM. HEK293 parental, thallium flux FluoZin-2 fluorescence slope;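 active means thallium flux slope above the same plate's solvent-control mean plus 3 SD in both duplicate wells; inconclusive means duplicate wells that disagreed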;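 further: run without ouabain in cells lacking the KCC2 cotransporter; slope of fluorescence scaled to its starting value between 10 and 20 s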
ROMK hit retest – ROMK channel modulator hit retest, confirmation, cell-based, thallium flux, duplicate, resupplied hits; shares compounds with ROMK mod; fluorescence ratio; stronger effect = lower value; normalized thallium flux (F/F0 slope) at 10 µM; actives 54% (n = 3,000); AID 1917, 2009;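 active means Flux at 10 µM at least 3 SD below or above vehicle control mean in one or both replicates; inconclusive means no clear call, values can overlap the other calls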
* hit, by the source's call; ? = inconclusive; / = no result shown.

SMILES	KCC2 mod	S1P4 agonist	RAM network inh	S1P4 antag	ROMK mod	S1P3 antagonist	KCC2 secondary	KCC2 bumet counter	KCC2 secondary2	HEK counter1	KCC2 retest ouab	HEK293 Tl flux2	others
CSc1cccc(NC(=O)CCCOc2ccccc2)c1	-0.33	3	0	-9	0.21	-11	/	/	/	/	/	/
CC(C)CC(NC(=O)c1ccccc1)C(=O)N/N=C/c1ccco1 (stereo unspecified)	0.005	2	2	-21	0.96	-6	/	/	/	/	/	/	ROMK hit retest=0.086
O=C(Nc1nc(COc2ccccc2)cs1)C1CCC1	-4.3*	2	2	-13	-0.38	/	0.0093	0.0071	?	0.0068	0.013*	?
COc1cc2[nH]c(=O)c(C(=O)NCCCN3CCOCC3)c(O)c2cc1OC	1.6	-1	1	2	0.56	-24	/	/	/	/	/	/
O=[N+]([O-])c1cccc(-c2cn(-c3ccccc3)c(=S)[nH]2)c1	16*	-1	3	-1	0.51	-7	0.014*	0.037*	0.038	0.021*	?	0.014*
Cc1ccc(C)c(SCC(=O)Nc2cccc(S(=O)(=O)NC3=NCCCCC3)c2)c1	-2	1	2	6	-0.37	-1	/	/	/	/	/	/
COc1ccccc1OCC(=O)N(Cc1nc(-c2ccccc2)no1)C1CCCCC1	-0.55	-1	13*	-9	/	-30	/	/	/	/	/	/	RAM efflux-def=2;ROMK hit retest=0.079
COc1ccc(CCNC(=O)c2ccc(-c3ccc([N+](=O)[O-])cc3)o2)cc1OC	-0.96	0	11*	-9	/	-5	/	/	/	/	/	/	RAM efflux-def=2;ROMK hit retest=0.075
CC1CCN(CCCCOc2ccc(Br)cc2)CC1	-1.6	1	0	-3	-1.3	9	/	/	/	/	/	/	ROMK hit retest=?
COCCNS(=O)(=O)c1ccc(-c2ccc(S(=O)(=O)NCCOC)cc2)cc1	-0.017	-1	4	-1	/	-9	/	/	/	/	/	/
CCOc1ccc(/C=N/OCC(=O)NCc2ccco2)cc1	0.61	-1	1	-17	-0.0051	0	/	/	/	/	/	/
O=S(=O)(Nc1nc2ccccc2nc1Nc1ccc2c(c1)OCCO2)c1cccs1	-2.9	1	12*	-9	/	-9	/	/	/	/	/	/	RAM efflux-def=1;ROMK hit retest=?
Cc1ccc(Cn2nnc3c(=O)n(CC(=O)NCc4ccco4)cnc32)cc1	-2.9*	4	3	-1	-0.22	-21	0.0073	0.0039	?	?	0.015*	0.01
CCOC(=O)c1ccc(NC(=O)COC(=O)Cc2csc(-c3ccccc3)n2)cc1	-4.9*	-1	2	-6	/	-32	0.0061*	0.015*	?	0.011*	0.016*	0.011
Cc1cc(C)n(NC(=S)NC2CCCC2)c(=O)c1C#N	0	1	/	4	/	-13	/	/	/	/	/	/
O=C(CCn1c(=O)[nH]c2ccsc2c1=O)N(CCc1ccccc1)Cc1ccccc1	/	0	2	-13	-2.4	/	0.0093	0.0061	0.03	0.0071	?	0.011
CCCN1Cc2cccc(C(=O)N3CCN(c4cc(Cl)ccc4C)CC3)c2C1=O	-1.5	-3	0	11	/	20	/	/	/	/	/	/	ROMK hit retest=?
CC(=C\c1ccccc1)/C=C1/SC(=S)N(C(C(=O)O)C(C)C)C1=O (stereo unspecified)	/	3	21*	-10	/	1	/	/	/	/	/	/	RAM efflux-def=4;ROMK hit retest=0.089
CC(C)(CNC(=S)NCCc1ccccc1)CNC(=S)NCCc1ccccc1	-5.1*	-4	15*	0	-2.7	-4	0.0076	0.0054	?	0.0058	0.013*	0.0094	RAM efflux-def=7
O=C(Cn1c(=O)oc2cc(S(=O)(=O)N3CCc4ccccc43)ccc21)NC1CCCC1	-0.83	-1	3	-5	/	-20	/	/	/	/	/	/
COc1ccccc1N1CCN(C(=O)c2ccc(Cn3c(=O)[nH]c4ccsc4c3=O)cc2)CC1	-1.1	0	/	10	-0.064	-19	/	/	/	/	/	/
Cc1cc(C)c(OCC(=O)Nc2nnc(-c3ccco3)o2)c(C)c1	-0.83	1	4	5	0.57	12	/	/	/	/	/	/
C=CCN1C(=O)/C(=C/c2ccc(OC(C)=O)c(OCC)c2[N+](=O)[O-])SC1=S	-3.4*	1	12*	-11	0.58	-3	0.0058*	0.0067	0.031	0.005*	?	0.01	RAM efflux-def=2
COC(=O)CSc1nnc(CNC(=O)c2ccc(OC)c(OC)c2)n1C	/	-1	0	-2	/	24	/	/	/	/	/	/
COCCn1c(C)cc(C(=O)CSc2ccc(NC(C)=O)cc2)c1C	1.2	1	2	-13	2.1	15	/	/	/	/	/	/
